This note sets out measurements from PubChem BioAssay (EPA / NIEHS).

The subject of experiment [1] is Sodium/Iodide Symporter (NIS), SLC5A5 (gene 6528). Kind of experiment: CPHEA_Stoker_NIS_Inhibition_RAIU: CPHEA's Radioactive Iodide Uptake (RAIU) Assay for Sodium/Iodide Symporter (NIS) Inhibition, Stoker and Laws Labs (AID 2283841). The method, boiled down:
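hNIS-HEK293T-EPA cells incubated 2 h at room temperature with compound (0.001–100 uM, 0.5% DMSO) and 329 pM final 125I in HBSS/10 mM HEPES, pH 7.4. Intracellular 125I counted; normalised to DMSO maximal uptake, triplicate, three biological replicates.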

Experiment [2] can be described thus: CPHEA_Stoker_NIS_Cytotoxicity: Cytotoxicity Assessment for CPHEA's Radioactive Iodide Uptake (RAIU) Assay for Sodium/Iodide Symporter (NIS) Inhibition, Stoker and Laws Labs (AID 2283897).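 On AC50: active means loss of ATP signal versus DMSO meaning cytotoxicity.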 The method, boiled down: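 hNIS-HEK293T-EPA cells, human NIS expressed in HEK293T, treated 2 h with chemicals (0.001–100 uM, 0.5% final DMSO). ATP content read by CellTiter-Glo luminescence; loss of signal analysed relative to DMSO.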

A short description of experiment [3]: ATG_M_32_XSP2: Attagene TRANS-FACTORIAL Multi-Species (XSP2) HepG2 Assay for M19 Transcription Factor (Internal Marker) (AID 2283826). The gist of the method: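 HepG2 cells transiently transfected with GAL4-UAS reporter transcription units, dosed with compound for 24 h in presence of 3 nM 6-alpha-fluorotestosterone and 1.5 nM norgestrel; reporter mRNA quantified by RT-PCR, FAM labelling, HpaI digestion and capillary electrophoresis.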

The target of experiment [4] is mouse Peroxisome Proliferator-activated Receptor gamma (PPARg), Pparg (gene 19016) (UniProt P37238). Briefly: ATG_mPPARg_XSP2: Attagene TRANS-FACTORIAL Multi-Species (XSP2) HepG2 Assay for mouse Peroxisome Proliferator-activated Receptor gamma (PPARg) (AID 2283830).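 Further: hits are gains in reporter mRNA above DMSO so AC50 marks activation.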 The method, boiled down: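 Multiplexed TRANS reporter readout: after 24 h chemical exposure of transfected HepG2 cells (with 3 nM 6-alpha-fluorotestosterone, 1.5 nM norgestrel present), RNA reverse-transcribed, amplified, 6-FAM-labelled and resolved by capillary electrophoresis; mouse PPARg-Gal4 induction scored against DMSO.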
Chain of mouse Peroxisome Proliferator-activated Receptor gamma (PPARg), Pparg (gene 19016) (P37238 whole entry, looked up, the tested form may be a part): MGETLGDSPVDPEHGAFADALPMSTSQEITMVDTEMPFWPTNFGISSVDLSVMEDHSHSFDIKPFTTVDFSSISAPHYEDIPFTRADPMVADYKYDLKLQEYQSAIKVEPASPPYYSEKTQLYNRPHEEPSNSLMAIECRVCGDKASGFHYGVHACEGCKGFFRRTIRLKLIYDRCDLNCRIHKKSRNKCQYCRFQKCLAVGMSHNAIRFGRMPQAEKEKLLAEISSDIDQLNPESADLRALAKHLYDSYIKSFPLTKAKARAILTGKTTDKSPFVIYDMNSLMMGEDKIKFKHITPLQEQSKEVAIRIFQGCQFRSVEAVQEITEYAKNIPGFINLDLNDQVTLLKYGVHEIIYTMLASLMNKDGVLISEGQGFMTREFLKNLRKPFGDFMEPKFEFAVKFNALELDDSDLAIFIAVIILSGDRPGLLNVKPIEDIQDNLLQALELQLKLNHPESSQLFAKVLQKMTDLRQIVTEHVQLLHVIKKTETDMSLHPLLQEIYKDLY

Experiment [5] deals with Nuclear receptor subfamily 1 group I member 2 (Mus musculus) (UniProt O54915). Briefly: ATG_mPXR_XSP2: Attagene TRANS-FACTORIAL Multi-Species (XSP1) HepG2 Assay for mouse Pregnane X Receptor (PXR) (AID 2283831). The gist of the method: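 HepG2 cells transiently transfected with GAL4-UAS reporter units expressing chimeric NR-GAL4 proteins; reporter mRNA measured 24 h after dosing by RT-PCR with 6-FAM labelling and capillary electrophoresis, gain of signal relative to DMSO.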
Chain of Nuclear receptor subfamily 1 group I member 2 (Mus musculus) (O54915 whole entry, looked up, the tested form may be a part): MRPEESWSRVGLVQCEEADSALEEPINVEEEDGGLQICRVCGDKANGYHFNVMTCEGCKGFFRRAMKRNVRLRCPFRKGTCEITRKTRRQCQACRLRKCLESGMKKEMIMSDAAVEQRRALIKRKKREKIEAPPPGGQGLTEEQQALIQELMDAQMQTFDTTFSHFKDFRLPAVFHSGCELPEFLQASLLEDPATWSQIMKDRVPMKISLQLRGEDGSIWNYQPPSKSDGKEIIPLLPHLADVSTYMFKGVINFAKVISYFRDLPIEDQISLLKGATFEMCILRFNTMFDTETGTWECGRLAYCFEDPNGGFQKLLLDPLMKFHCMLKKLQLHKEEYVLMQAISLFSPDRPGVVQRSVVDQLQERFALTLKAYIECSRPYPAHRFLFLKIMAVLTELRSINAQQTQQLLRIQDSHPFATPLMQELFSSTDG

The target of experiment [6] is zebrafish Thyroid Hormone Receptor alpha (TRa), thraa (gene 30670) (UniProt Q98867). Kind of experiment: ATG_zfTRa_XSP2: Attagene TRANS-FACTORIAL Multi-Species (XSP1) HepG2 Assay for zebrafish Thyroid Hormone Receptor alpha (TRa) (AID 2283832).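 Further: actives raise zebrafish TRa-Gal4 reporter transcript above DMSO baseline.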 The method, boiled down:
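Readout is reporter mRNA induction, quantified by RT-PCR and capillary electrophoresis with fluorescent labelling, after 24 h compound exposure of transiently transfected HepG2 cells carrying NR-Gal4 chimera reporters. Activity fitted upward relative to DMSO.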

The test system of experiment [7] is zebrafish Peroxisome Proliferator-activated Receptor gamma (PPARg), gene 557037. Kind of experiment: ATG_zfPPARg_XSP2: Attagene TRANS-FACTORIAL Multi-Species (XSP2) HepG2 Assay for zebrafish Peroxisome Proliferator-activated Receptor gamma (PPARg) (AID 2283833).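 Further: actives increase reporter signal over DMSO so AC50 reflects activation.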 The gist of the method:
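HepG2 cells transiently transfected with GAL4-UAS reporter units expressing a zebrafish PPARg–GAL4 chimera; compound exposure 24 h. Reporter mRNA quantified by RT-PCR with fluorescent labelling and capillary electrophoresis; gain of signal fitted relative to DMSO baseline.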

The test system of experiment [8] is turtle Thyroid Hormone Receptor, alpha (TRa), gene 101949057. Kind of experiment: ATG_trTRa_XSP2: Attagene TRANS-FACTORIAL Multi-Species (XSP1) HepG2 Assay for turtle Thyroid Hormone Receptor, alpha (TRa) (AID 2283834).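 Further: hits raise reporter mRNA over the DMSO baseline so AC50 marks activators.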 The gist of the method:
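HepG2 cells transiently transfected with multiplexed GAL4-UAS reporter units expressing chimeric NR-Gal4 proteins were dosed for 24 hours. Reporter mRNA was quantified by RT-PCR with 6-FAM labelling and capillary electrophoresis, gain of signal scored against DMSO.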

Experiment [9] is described as follows: ATG_M_61_XSP2: Attagene TRANS-FACTORIAL Multi-Species (XSP2) HepG2 Assay for M61 Transcription Factor (Internal Marker) (AID 2283835; active means hit-call score of the fitted dose curve at least 0.9, where 1 is the maximum; inactive means score below 0.9;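 further: active means a rise in signal above the DMSO baseline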). The method, boiled down: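 Internal background marker, read as RT-PCR/capillary-electrophoresis reporter mRNA 24 h post-dose in transiently transfected HepG2 cells. Androgen receptor stimulated with 3 nM 6-alpha-fluorotestosterone plus 1.5 nM norgestrel; gain of signal versus DMSO analysed.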

The target of experiment [10] is zebrafish Thyroid Hormone Receptor beta (TRb), thrb (gene 30607) (UniProt Q9PVE4). Briefly: ATG_zfTRb_XSP2: Attagene TRANS-FACTORIAL Multi-Species (XSP1) HepG2 Assay for zebrafish Thyroid Hormone Receptor beta (TRb) (AID 2283836). The gist of the method:
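Reporter transcripts were measured by RT-PCR with fluorescent primer extension and capillary electrophoresis, 24 h after chemical dosing of transiently transfected HepG2 cells. Activity was scored as upward signal versus DMSO baseline.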

Experiment [11] is described as follows: ATG_XTT_Cytotoxicity_XSP2: Cytotoxicity Assessment in the Attagene TRANS-FACTORIAL Multi-Species (XSP2) HepG2 Assay (AID 2283837). The gist of the method: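 XTT-based cell number read-out in human HepG2 liver cells carrying transfected reporter units, measured 24 h after chemical dosing. Activity is signal loss versus DMSO baseline.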
Experiment [12] has as its target human Thyroid hormone Receptor alpha (TRa), THRA (gene 7067) (UniProt P10827). Briefly: ATG_hTRa_XSP2: Attagene TRANS-FACTORIAL Multi-Species (XSP2) HepG2 Assay for human Thyroid hormone Receptor alpha (TRa) (AID 2283838). The gist of the method:
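Gain-of-signal in reporter mRNA, relative to DMSO, after 24 h dosing of transfected HepG2; quantitation by RT-PCR fragment analysis on capillary electrophoresis.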

In experiment [13] the target is frog Thyroid hormone Receptor alpha (TRa), thra-a (gene 397942) (UniProt P15204). Kind of experiment: ATG_frTRa_XSP2: Attagene TRANS-FACTORIAL Multi-Species (XSP2) HepG2 Assay for frog Thyroid hormone Receptor alpha (TRa) (AID 2283839). The gist of the method:
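HepG2 cells transiently transfected with multiplexed GAL4-UAS reporter units expressing chimeric frog TRα-Gal4; reporter mRNA read 24 h after dosing by RT-PCR, FAM-labelled primer extension, HpaI digest and capillary electrophoresis. Gain of signal fitted versus DMSO.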

Experiment [14] concerns the target human Thyroid hormone Receptor beta (TRb), THRB (gene 7068) (UniProt P10828). Briefly: ATG_hTRb_XSP2: Attagene TRANS-FACTORIAL Multi-Species (XSP2) HepG2 Assay for human Thyroid hormone Receptor beta (TRb) (AID 2283840).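 Further: actives raise reporter mRNA so potency reflects agonist-like gain of signal.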 The method, boiled down: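 HepG2 cells were transiently transfected with GAL4-UAS multiplexed reporter units expressing chimeric NR-Gal4 proteins, dosed 24 h; reporter mRNA was quantified by RT-PCR, fluorescent labeling, HpaI digestion and capillary electrophoresis, fitted for gain of signal versus DMSO.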

For experiment [15], the target named is Peroxisome proliferator-activated receptor gamma (Homo sapiens) (UniProt P37231). Kind of experiment: ATG_hPPARg_XSP2: Attagene TRANS-FACTORIAL Multi-Species (XSP2) HepG2 Assay for human Peroxisome Proliferator-activated Receptor gamma (PPARg) (AID 2283829).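 Further: actives raise reporter mRNA above DMSO so AC50 reflects PPARg activation.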 The method, boiled down: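 HepG2 cells transiently transfected with multiplexed GAL4-UAS reporter units for chimeric NR-Gal4 receptors, dosed 24 h. Reporter mRNA quantified by RT-PCR, 6-FAM labeling, HpaI digestion and capillary electrophoresis; gain-of-signal fitted against DMSO baseline.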
Chain of Peroxisome proliferator-activated receptor gamma (Homo sapiens) (P37231 whole entry, looked up, the tested form may be a part): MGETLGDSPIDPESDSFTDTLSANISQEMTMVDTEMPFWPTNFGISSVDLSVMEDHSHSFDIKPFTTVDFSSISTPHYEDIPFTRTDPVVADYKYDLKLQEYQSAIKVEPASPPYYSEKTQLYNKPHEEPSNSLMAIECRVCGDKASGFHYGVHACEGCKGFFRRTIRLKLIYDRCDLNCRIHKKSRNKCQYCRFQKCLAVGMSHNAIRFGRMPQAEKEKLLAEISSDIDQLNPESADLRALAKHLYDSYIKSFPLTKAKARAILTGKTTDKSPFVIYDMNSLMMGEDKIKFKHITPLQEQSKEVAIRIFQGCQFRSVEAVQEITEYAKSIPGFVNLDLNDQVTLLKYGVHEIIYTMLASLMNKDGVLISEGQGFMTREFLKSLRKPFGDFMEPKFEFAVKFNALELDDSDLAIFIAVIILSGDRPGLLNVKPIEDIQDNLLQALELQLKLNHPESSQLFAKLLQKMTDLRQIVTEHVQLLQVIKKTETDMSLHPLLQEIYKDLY

Experiment [16] can be described thus: CEETOX_H295R_11DCORT_noMTC: CeeTox H295R High-throughput Steroidogenesis Assay for 11-Deoxycortisol (11DCORT), maximum tolerated concentration (MTC) filtered results only (AID 2283911; active means hit-call score of the fitted dose curve at least 0.9, where 1 is the maximum; inactive means score below 0.9). Particulars: actives raise or lower the signal. The method, boiled down: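 HPLC-MS/MS read-out of 11-deoxycortisol after MTBE extraction of H295R medium. Cells: forskolin 10 uM pre-stimulation 48 h, chemical 48 h, 0.1% DMSO final. Bidirectional fit vs DMSO baseline; no MTC filtering.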

Experiment [17] is described as follows: CEETOX_H295R_OHPREG_noMTC: CeeTox H295R High-throughput Steroidogenesis Assay for OH-Pregnenolone (OHPREG), maximum tolerated concentration (MTC) filtered results only (AID 2283912; active means hit-call score of the fitted dose curve at least 0.9, where 1 is the maximum; inactive means score below 0.9). Particulars: actives raise or lower the signal. The method, boiled down:
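Medium 17alpha-hydroxypregnenolone quantified by reverse-phase HPLC-MS/MS after 48 h chemical exposure of forskolin-prestimulated (10 uM, 48 h) H295R, 0.1% DMSO final. Fitting bidirectional relative to DMSO; no maximum-tolerated-concentration filtering applied.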

Experiment [18] in a line: CEETOX_H295R_OHPROG_noMTC: CeeTox H295R High-throughput Steroidogenesis Assay for OH-Progesterone (OHPROG), maximum tolerated concentration (MTC) filtered results only (AID 2283914; active means hit-call score of the fitted dose curve at least 0.9, where 1 is the maximum; inactive means score below 0.9). Particulars: actives raise or lower the signal. The method, boiled down:
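After 48 h forskolin (10 uM) prestimulation, H295R adrenal cells received test chemical in 0.1% DMSO for 48 h. Medium 17alpha-hydroxyprogesterone was MTBE-extracted and measured by HPLC-MS/MS; gain or loss relative to DMSO, no MTT-based MTC filtering.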

Experiment [19] is described as follows: CEETOX_H295R_CORTISOL_noMTC: CeeTox H295R High-throughput Steroidogenesis Assay for Cortisol, maximum tolerated concentration (MTC) filtered results only (AID 2283916; active means hit-call score of the fitted dose curve at least 0.9, where 1 is the maximum; inactive means score below 0.9). Particulars: actives raise or lower the signal. The gist of the method:
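Cortisol secretion measured by LC-MS/MS after 48 h chemical treatment (final 0.1% DMSO) of forskolin-primed (10 uM, 48 h) H295R cells; gain or loss fitted relative to DMSO, without maximum-tolerated-concentration filtering.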

Several values for one entry are separate records, joined by “and”; a condition that tells them apart may be missing. Identical values can stand only once. Records with an inconclusive call do not appear. Activity calls are given as the source filed them. How the source made its calls, unless noted: active means hit-call score of the fitted dose curve at least 0.9, where 1 is the maximum; inconclusive means response in the unintended direction; inactive means score below 0.9.

Chain of human Thyroid hormone Receptor alpha (TRa), THRA (gene 7067) (P10827 whole entry, looked up, the tested form may be a part): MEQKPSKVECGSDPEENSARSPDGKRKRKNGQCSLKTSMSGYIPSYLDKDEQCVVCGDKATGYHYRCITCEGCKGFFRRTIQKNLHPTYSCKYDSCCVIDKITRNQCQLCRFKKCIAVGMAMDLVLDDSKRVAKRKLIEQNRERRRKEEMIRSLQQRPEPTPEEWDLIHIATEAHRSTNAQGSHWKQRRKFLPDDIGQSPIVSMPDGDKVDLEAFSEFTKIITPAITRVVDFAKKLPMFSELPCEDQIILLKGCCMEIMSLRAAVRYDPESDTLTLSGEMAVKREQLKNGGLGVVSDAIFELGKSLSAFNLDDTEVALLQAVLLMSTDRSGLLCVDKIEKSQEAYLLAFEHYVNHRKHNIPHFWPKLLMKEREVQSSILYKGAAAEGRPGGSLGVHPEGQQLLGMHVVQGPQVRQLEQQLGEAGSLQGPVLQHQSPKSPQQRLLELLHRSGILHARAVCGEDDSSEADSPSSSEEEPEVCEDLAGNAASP
Chain of frog Thyroid hormone Receptor alpha (TRa), thra-a (gene 397942) (P15204 whole entry, looked up, the tested form may be a part): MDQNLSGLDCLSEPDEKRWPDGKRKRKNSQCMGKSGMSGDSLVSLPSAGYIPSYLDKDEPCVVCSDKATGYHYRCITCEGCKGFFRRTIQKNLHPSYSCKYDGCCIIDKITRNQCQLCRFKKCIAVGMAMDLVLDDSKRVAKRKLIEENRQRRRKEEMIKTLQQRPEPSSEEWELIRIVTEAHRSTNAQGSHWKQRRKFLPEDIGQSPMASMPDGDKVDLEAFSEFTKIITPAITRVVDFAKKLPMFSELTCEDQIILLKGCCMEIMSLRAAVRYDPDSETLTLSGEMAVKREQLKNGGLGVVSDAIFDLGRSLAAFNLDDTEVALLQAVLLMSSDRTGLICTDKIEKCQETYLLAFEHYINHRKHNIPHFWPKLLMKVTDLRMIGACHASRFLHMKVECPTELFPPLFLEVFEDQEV
Chain of zebrafish Thyroid Hormone Receptor beta (TRb), thrb (gene 30607) (Q9PVE4 whole entry, looked up): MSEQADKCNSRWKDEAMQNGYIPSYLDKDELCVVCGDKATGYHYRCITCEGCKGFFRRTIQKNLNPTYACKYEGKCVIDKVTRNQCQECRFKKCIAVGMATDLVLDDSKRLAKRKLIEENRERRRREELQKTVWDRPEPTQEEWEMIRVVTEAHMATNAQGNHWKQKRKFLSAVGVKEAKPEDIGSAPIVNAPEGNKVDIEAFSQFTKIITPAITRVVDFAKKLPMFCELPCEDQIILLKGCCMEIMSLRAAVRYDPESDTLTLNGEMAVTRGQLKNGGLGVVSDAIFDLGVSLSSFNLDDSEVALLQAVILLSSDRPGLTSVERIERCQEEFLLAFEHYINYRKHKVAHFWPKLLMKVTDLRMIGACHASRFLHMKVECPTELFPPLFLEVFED
Chain of zebrafish Thyroid Hormone Receptor alpha (TRa), thraa (gene 30670) (Q98867 whole entry, looked up, the tested form may be a part): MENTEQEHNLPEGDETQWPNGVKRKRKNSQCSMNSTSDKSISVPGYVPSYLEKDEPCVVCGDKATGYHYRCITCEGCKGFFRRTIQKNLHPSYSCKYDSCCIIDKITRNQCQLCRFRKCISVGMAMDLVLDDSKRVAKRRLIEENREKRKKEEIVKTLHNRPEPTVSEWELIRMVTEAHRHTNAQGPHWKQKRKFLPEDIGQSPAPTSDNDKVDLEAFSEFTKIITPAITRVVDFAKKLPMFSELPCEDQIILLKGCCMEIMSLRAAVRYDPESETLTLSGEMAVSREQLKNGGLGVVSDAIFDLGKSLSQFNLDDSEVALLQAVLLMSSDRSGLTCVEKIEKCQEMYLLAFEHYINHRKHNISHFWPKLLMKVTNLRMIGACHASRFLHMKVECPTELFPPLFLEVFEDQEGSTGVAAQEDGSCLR
Chain of human Thyroid hormone Receptor beta (TRb), THRB (gene 7068) (P10828 whole entry, looked up, the tested form may be a part): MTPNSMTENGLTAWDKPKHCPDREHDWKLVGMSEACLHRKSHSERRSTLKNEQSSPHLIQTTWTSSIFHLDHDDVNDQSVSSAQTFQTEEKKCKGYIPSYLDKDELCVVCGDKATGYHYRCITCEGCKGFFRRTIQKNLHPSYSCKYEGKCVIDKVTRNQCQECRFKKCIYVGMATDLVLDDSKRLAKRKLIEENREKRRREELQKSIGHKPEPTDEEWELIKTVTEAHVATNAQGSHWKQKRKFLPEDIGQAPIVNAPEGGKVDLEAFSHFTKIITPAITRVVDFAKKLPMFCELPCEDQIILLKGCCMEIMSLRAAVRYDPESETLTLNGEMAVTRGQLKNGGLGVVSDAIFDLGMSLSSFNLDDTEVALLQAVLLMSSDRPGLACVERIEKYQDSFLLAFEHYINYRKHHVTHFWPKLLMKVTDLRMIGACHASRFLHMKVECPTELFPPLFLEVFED

With `c1ccc2c(c1)oc1ccccc12`, the result in [1] and in [2] was inactive.

As usually defined, the AC50 is the midpoint of the concentration-response curve, whichever way the signal moves. Take `CCC(C)c1ccc(O)cc1` (configuration not stated): the compound was called inactive in experiment [3], in experiment [5], in [6], in experiment [7], in experiment [8] and in [9]. Also, the result in experiment [10], in experiment [11], in experiment [12], in experiment [13], in experiment [14] and in experiment [1] was inactive. Further, in [2], the outcome was inactive. In experiment [4], the concentration at half-maximal activity (AC50) is 59.5 µM (active) and 135 µM (active).

`[Cl-].[Cl-].[Hg+2]`: the AC50 in [1] is 7.02 µM (active); in experiment [2] it was 39.4 µM (active).

With `C[C@]12C=CC3=C4CCC(=O)C=C4CC[C@H]3[C@@H]1CC[C@@H]2O`, the compound was called inactive in [15], in experiment [4], in [6] and in [9]. The AC50 in [14] is 0.0256 µM (active).

For the compound `O=[N+]([O-])c1ccc(Oc2ccc(Cl)cc2Cl)cc1`, the concentration at half-maximal activity (AC50) in experiment [15] was 16 µM (active) and 10.8 µM (active); in experiment [4] it was 16.9 µM (active) and 27.2 µM (active); in experiment [5], 4.29 µM (active) and 2.99 µM (active). The call in experiment [6], in [7], in [8], in [9], in [10] and in experiment [11] was inactive. The compound was called inactive in [12], in experiment [13], in experiment [14], in experiment [1] and in [2].

On to `CN(C)c1ccc(C(=O)c2ccc(N(C)C)cc2)cc1`, for which the result in experiment [1] and in experiment [2] was inactive.

For the compound `CC(C)(O)c1cnn2c(-c3ccc(F)c(-c4c(F)cccc4C#N)c3)cnc2n1`, the result in [1] and in [2] was inactive.

`Brc1ccc(Oc2ccccc2)cc1`: the outcome in experiment [1], in [2], in experiment [16], in [17], in [18] and in [19] was inactive.
